Data on 29 compounds can be found in ChEMBL document CHEMBL3988442, “University of Dundee, Small-Polar-MMV Screening Library” (2021).

In this assay the target is T1, Methionyl-tRNA synthetase, putative (Leishmania donovani (strain BPK282A1)) (UniProt E9BF75).
T1 sequence (whole entry): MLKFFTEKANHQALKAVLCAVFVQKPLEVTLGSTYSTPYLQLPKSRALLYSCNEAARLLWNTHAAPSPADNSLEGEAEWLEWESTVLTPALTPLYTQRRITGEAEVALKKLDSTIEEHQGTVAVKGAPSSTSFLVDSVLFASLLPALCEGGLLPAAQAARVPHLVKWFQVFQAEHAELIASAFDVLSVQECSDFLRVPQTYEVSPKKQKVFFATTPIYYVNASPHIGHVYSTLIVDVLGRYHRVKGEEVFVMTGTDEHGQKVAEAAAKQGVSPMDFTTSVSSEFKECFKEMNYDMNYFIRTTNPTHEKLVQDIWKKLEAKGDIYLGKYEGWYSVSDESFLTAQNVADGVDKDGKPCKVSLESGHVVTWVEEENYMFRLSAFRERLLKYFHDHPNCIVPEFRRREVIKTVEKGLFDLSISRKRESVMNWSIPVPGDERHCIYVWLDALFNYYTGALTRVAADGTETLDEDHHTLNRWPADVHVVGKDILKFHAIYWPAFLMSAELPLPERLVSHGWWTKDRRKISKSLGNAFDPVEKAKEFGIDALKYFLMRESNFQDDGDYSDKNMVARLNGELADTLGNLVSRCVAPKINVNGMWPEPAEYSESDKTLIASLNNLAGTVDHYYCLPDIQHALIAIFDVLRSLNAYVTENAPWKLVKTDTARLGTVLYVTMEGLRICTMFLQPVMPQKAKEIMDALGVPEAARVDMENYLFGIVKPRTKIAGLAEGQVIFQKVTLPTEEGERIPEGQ
Kind of assay: Leishmania donovani Methionine tRNA synthetase (LdMetRS):v7. Dose response assay. It counts as functional. The arrangement: conc 80 nM, time 150 minutes.

For `Cc1nc(N(C)CC(=O)NC2CC2)c2c3c(sc2n1)CCCC3`, the PXC50 is, setting by setting: (MAX_EFFECT 4.761904762) below 4; (MAX_EFFECT 5.333333333) below 4.
Consider `CNS(=O)(=O)c1cc(C(C)C)c(Br)cc1C(C)C`, for which the PXC50 was below 4 (MAX_EFFECT 9.649122807) and below 4 (MAX_EFFECT 14.58333333).
`CC(C)C[C@H](N)COc1ccccc1-c1ccno1`: the PXC50 was below 4 (MAX_EFFECT 9.594882729) and below 4 (MAX_EFFECT 10.97308489).
Regarding `CCN(CCO)c1nc(-c2ccsc2)nc2sc3c(c12)CCCC3`, the PXC50 by setting is: (MAX_EFFECT 43.2) below 4; (MAX_EFFECT 48.67724868) below 4.
With `CS(=O)(=O)N1CCN(c2cnc3ncc(C(=O)NC4CCCC4)cn23)CC1`, the PXC50 is, setting by setting: (MAX_EFFECT 3.624733475) below 4; (MAX_EFFECT 4.761904762) below 4.
`Cc1nc(NCCCNS(C)(=O)=O)c2c3c(sc2n1)CCC3` showed a PXC50 (MAX_EFFECT 6.914893617) below 4 and a PXC50 (MAX_EFFECT 9.844559585) below 4.
Consider `COc1ccc2c(c1)COB2O`, for which the PXC50 is, setting by setting: (MAX_EFFECT 5.094339623) below 4; (MAX_EFFECT 9.589041096) below 4.
As for `CCn1cc(-c2cc(C(F)(F)F)nc(NC3CCCC3)n2)c(C)n1`, the PXC50 runs as follows: (MAX_EFFECT 6.788511749) below 4; (MAX_EFFECT 7.571801567) below 4.
Consider `CC(C)C[C@H](N)COc1ccccc1N1CCCC1=O`, for which the PXC50 by setting is: (MAX_EFFECT 8.074534161) below 4; (MAX_EFFECT 13.85927505) below 4.
Turning to `Fc1cccc(OC[C@@H]2CCCN2)c1Oc1ccc(Cl)cc1`, the PXC50 by setting is: (MAX_EFFECT 8.488612836) below 4; (MAX_EFFECT 13.00639659) below 4.
On to `COCCNc1nc(-c2ccccn2)nc2sc3c(c12)CCCC3`, for which the PXC50 (BOTTOM 1.822787583, HILLSLOPE 1.291311311, MAX_EFFECT 71.49122807, TOP 102.6012048) came to 4.27 and the PXC50 (BOTTOM -5.083400143, HILLSLOPE 1.043102409, MAX_EFFECT 66.66666667, TOP 106.555572) was found to be 4.25.
As to `Cc1cc(C(F)(F)F)nc(N2CCN(Cc3nccn3C)CC2)n1`, the PXC50 reads like this: (MAX_EFFECT 3.571428571) below 4; (MAX_EFFECT 6.313131313) below 4.
Consider `Cc1sc2nc(CN3CCOCC3)nc(NCC3CCCO3)c2c1C` (stereo not drawn), for which the PXC50 is below 4 (MAX_EFFECT 9.836065574) and below 4 (MAX_EFFECT 10.69518717).
Take `Cc1nc(N(C)CCC(=O)O)c2cc(-c3ccccc3)sc2n1`: the PXC50 is below 4 (MAX_EFFECT 10.96256684) and below 4 (MAX_EFFECT 15.76086957).
`OC1CCc2cc(Cl)cc(Cl)c21` (stereo not drawn): the PXC50 (MAX_EFFECT 6.26349892) is below 3 and the PXC50 (MAX_EFFECT 9.69581749) is below 3.
Compound `CO[C@H]1[C@@H]2CC[C@H]1CN(c1nc(C)nc3sccc13)C2` displayed a PXC50 (MAX_EFFECT 8.838383838) below 4 and a PXC50 (MAX_EFFECT 9.693877551) below 4.
For `COC(=O)CN(C)c1nc(-c2cccs2)nc2sc(C)c(C)c12`, the PXC50 (MAX_EFFECT 23.66412214) is below 4 and the PXC50 (MAX_EFFECT 24.93702771) was below 4.
Regarding `CS(=O)(=O)N1CCN(c2ccc3ccc(C(=O)NCCN4CCc5ccccc5C4)cn23)CC1`, the PXC50 runs as follows: (BOTTOM 9.287524867, HILLSLOPE 2.626114762, MAX_EFFECT 78.976234, TOP 76.44379257) 4.95; (BOTTOM -0.296501823, HILLSLOPE 1.63582329, MAX_EFFECT 73.68421053, TOP 78.31707036) 5.09.
As for `COCCNC(=O)c1ccc2ccc(N3CCN(CC4CC4)CC3)n2c1`, the PXC50 reads like this: (BOTTOM 5.874206897, HILLSLOPE 1.640597442, MAX_EFFECT 51.96261682, TOP 70.05301325) 4.26; (MAX_EFFECT 46.71201814) below 4.
Regarding `CS(=O)(=O)N1CCN(c2ccc3ccc(C(=O)N4CCCC4)cn23)CC1`, the PXC50 reads like this: (BOTTOM 0.156945579, HILLSLOPE 1.857683392, MAX_EFFECT 58.30188679, TOP 61.51792395) 4.86; (BOTTOM 4.583304472, HILLSLOPE 3.359740299, MAX_EFFECT 56.16438356, TOP 53.05051886) 4.95.
In the case of `CCc1nc(N2CCN(c3ccccn3)CC2)c2c3c(sc2n1)CCC3`, the PXC50 was below 4 (MAX_EFFECT 39.95098039) and below 4 (MAX_EFFECT 40.86538462).
With `Cc1cc(C(F)(F)F)nc(N(C)Cc2c(C)noc2C)n1`, the PXC50 was below 4 (MAX_EFFECT 10.44386423) and below 4 (MAX_EFFECT 10.70496084).
`Cc1nc(NCC(=O)O)c2cc(-c3ccccc3)sc2n1` returned a PXC50 (MAX_EFFECT 8.533333333) below 4 and a PXC50 (MAX_EFFECT 10.58201058) below 4.
For the compound `CC(C)N1CCN(c2ccc3ccc(C(=O)NC4CCCC4)cn23)CC1`, the PXC50 reads like this: (BOTTOM 0.093, HILLSLOPE 1.274308059, MAX_EFFECT 67.28971963, TOP 100.0) 4.24; (BOTTOM -1.582312145, HILLSLOPE 1.245531895, MAX_EFFECT 64.39909297, TOP 98.29335099) 4.24.
Regarding `CC(C)C[C@H](N)COc1ccccc1-c1ccnn1C`, the PXC50 is, setting by setting: (MAX_EFFECT 4.572564612) below 4; (MAX_EFFECT 5.733944954) below 4.
As to `Cc1noc(CCNC(=O)c2ccc3ccc(N4CCN(S(C)(=O)=O)CC4)n3c2)n1`, the PXC50 amounted to 4.74 (BOTTOM 5.724020306, HILLSLOPE 2.592848239, MAX_EFFECT 58.13528336, TOP 58.43223286) and 4.91 (BOTTOM -1.848364429, HILLSLOPE 1.849781613, MAX_EFFECT 52.63157895, TOP 54.86189083).
As for `COc1ccc(-c2cc(C(F)(F)F)nc(N3CCCC3)n2)cc1`, the PXC50 runs as follows: (MAX_EFFECT 5.85106383) below 4; (MAX_EFFECT 7.772020725) below 4.
As for `Cc1nc(N2CCNC(=O)CC2C)c2c(CC(C)C)csc2n1` (stereo not drawn), the PXC50 is below 4 (MAX_EFFECT 4.918032787) and below 4 (MAX_EFFECT 7.486631016).
`Cc1sc2nc(CN3CCOCC3)nc(NC3CC3)c2c1C`: the PXC50 by setting is: (MAX_EFFECT 8.673469388) below 4; (MAX_EFFECT 8.838383838) below 4.
